Source: PubChem BioAssay
Hits are enriched below; roughly 3.9% of the tested compounds scored in any of these assays.
H9c2 protect: protects H9c2 cardiomyocytes from peroxide injury; protection from H2O2 cell death, % at 20 µM; H2O2 injury protection, ATPLite, 2 h; 360,000 tested, 0.63% active;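 active = compounds giving at least 50% protection of heart cells from peroxide-induced death in the single-dose screen, raw or plate-pattern-corrected value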;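 also: 0% = DMSO wells with peroxide and 100% = DMSO wells without peroxide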
NTR1 ag: activates human neurotensin receptor 1 | P30989 | NTR1-U2OS beta-arrestin-GFP spot imaging, agonist mode | activation, % at 20 µM | 330,000 tested, 0.17% active | AID 493036;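 active = activation at or above 40% of the spot to cytoplasm intensity ratio, with at least 20 cells analyzed; inconclusive = wells under 20 cells, flagged as cytotoxic or low count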;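 also: 0% = DMSO without peptide and 100% = 100 nM NTR1 peptide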
Target sequence (P30989 whole entry, looked up): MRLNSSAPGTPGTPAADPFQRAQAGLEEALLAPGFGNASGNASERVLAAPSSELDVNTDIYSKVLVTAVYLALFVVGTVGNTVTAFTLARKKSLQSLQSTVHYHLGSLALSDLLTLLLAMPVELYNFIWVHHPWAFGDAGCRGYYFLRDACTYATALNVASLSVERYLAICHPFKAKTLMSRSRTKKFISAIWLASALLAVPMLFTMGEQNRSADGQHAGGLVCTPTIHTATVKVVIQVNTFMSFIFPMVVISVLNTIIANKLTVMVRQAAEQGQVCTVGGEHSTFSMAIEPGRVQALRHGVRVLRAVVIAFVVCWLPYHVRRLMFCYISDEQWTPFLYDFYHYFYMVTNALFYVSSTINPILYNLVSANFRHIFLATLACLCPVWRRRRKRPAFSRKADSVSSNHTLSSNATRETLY
ALR H2O2 inh: blocks human ALR sulfhydryl oxidase activity. AID 485317. 290,000 tested, 3.8% active. purified ALR, DTT oxidation, H2O2 HRP-luminol luminescence. inhibition, % (no concentration beside the values);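 active = mean replicate inhibition above about 79%, with every replicate also reaching it, limit read from the data; inconclusive = only one of the two criteria met; inactive = mean below limit and not every replicate reaching it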
SUMO HTRF inh: SUMOylation inhibition; P63279; 290,000 tested, 0.36% active; inhibition, % at 35 µM; HTRF SUMOylation assay, SAE1/SAE2 + UBC9, in vitro; AID 2006; in the data active = inhibition above about 50%, passing the limit was not always enough; inconclusive = no clear call, values can overlap the other calls
Target sequence (P63279 whole entry, looked up): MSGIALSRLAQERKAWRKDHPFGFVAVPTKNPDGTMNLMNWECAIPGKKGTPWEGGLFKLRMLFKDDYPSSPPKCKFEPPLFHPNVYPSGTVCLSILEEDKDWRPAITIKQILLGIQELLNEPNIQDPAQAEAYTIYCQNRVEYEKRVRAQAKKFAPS
The depositor's hits bear a star; ? = inconclusive; . = no result shown.

SMILES | H9c2 protect | NTR1 ag | ALR H2O2 inh | SUMO HTRF inh
CCOc1ccc(C2C(C(=O)c3ccc(C)o3)=C(O)C(=O)N2c2nc(C)c(C(=O)OC)s2)cc1 (stereo not given) | -5 | 0 | 97* | 18
CC(=O)Nc1cc(-c2cccc(N)c2)cn2c(-c3ccc(C(C)=O)cc3)cnc12 | 39 | . | . | .
O=NC1=C(c2c(O)[nH]c3ccccc23)CCCC1 | 13 | -2 | 2 | 18
O=C(NCC1CCCO1)C(c1cccnc1)N(C(=O)Cc1cccs1)c1ccccc1 (stereo not given) | 9 | 1 | -2 | 6
O=C(NCCO)C(=O)NCC1OCCCN1S(=O)(=O)c1cc(F)ccc1F (stereo not given) | -3 | -1 | -2 | -9
COc1ccccc1S(=O)(=O)Cc1ccc(C(=O)N2CCN(c3ccccn3)CC2)o1 | 11 | 2 | -17 | -6
COC(=O)Cc1c(C)nc2nc(NCc3ccc(Cl)cc3)[nH]n2c1=O | 1 | 1 | . | -13
Cc1ccccc1Nc1c(-c2cccnc2)nc2ccc(Br)cn12 | 12 | 0 | 66 | 1
O=C(NCCCn1ccnc1)C(=O)NCC(c1ccco1)N1CCN(c2ccc(F)cc2)CC1 (stereo not given) | 17 | 2 | 98* | 13
Cc1cccc2nc(-c3cccnc3)c(Nc3ccccc3)n12 | 1 | 0 | 97* | -5
O=C(CCn1cccn1)N1CCCC(N2CCN(c3cccc(Cl)c3)CC2)C1 (stereo not given) | 6 | -1 | 93* | 3
Cc1c(Cl)c([N+](=O)[O-])nn1CCCC(=O)N1CCN(c2ccccc2)CC1 | 10 | 1 | ? | 5
C=CCOc1c(Br)cc(CNc2nccs2)cc1OC | -5 | 2 | 21 | -8
COc1ccc(-c2cc(=O)n(-c3nc4ccccc4[nH]3)[nH]2)cc1 | 34 | 4 | -1 | -15
COc1cccc(/C=N/Nc2nc3ccccc3n3cnnc23)c1 | 57* | 3 | 2 | 12
COc1cccc(CN2CCC(n3nccc3NC(=O)CCOc3ccccc3)CC2)c1O | -2 | 2 | 94* | 0
CCN(CC(=O)Nc1ccc(OC)cc1)C(=O)CSCC(=O)Nc1cc(C)on1 | 1 | 1 | -3 | .
COc1ccc(C(=O)NC(C(=O)N2CCN(c3ccccc3O)CC2)C(C)C)cc1 (stereo not given) | 7 | -1 | 66 | -1
Cc1cc(C)nc(N2CCCC(C(=O)Nc3nnc(C(C)(C)C)s3)C2)n1 (stereo not given) | 0 | 0 | 0 | 12
C=CCn1c(-c2cc(-c3ccc(C)cc3)nc3ccccc23)n[nH]c1=S | -4 | 2 | 94* | -26
C/C(N)=C(/C#N)C(=O)COC(=O)c1cc2c(s1)CCCC2 | -8 | 2 | 11 | 1
NC(=S)Nc1nc2ccccc2s1 | -3 | 0 | 94* | 14
O=C(NC(=S)N1CCN(c2ccccc2)CC1)c1ccco1 | -1 | 0 | 98* | .
CNC(=O)CSc1nc2nn(-c3ccccc3)c(=O)c-2c2n1CCCCC2 | 1 | 3 | -5 | 3
CC1CCN(CC(=O)Nc2ccc(S(=O)(=O)N3CCCCC3)cc2)CC1 | -2 | 1 | -16 | -11
SMILES | H9c2 protect | NTR1 ag | ALR H2O2 inh | SUMO HTRF inh
O=C1N(c2ccc(Cl)c(Cl)c2)CN(Cc2ccccc2)CN1n1cnnc1 | 1 | 2 | -7 | 61*
CC1CCc2c(sc3nc(SCC(=O)NCc4ccco4)nc(N)c23)C1 (stereo not given) | -21 | 3 | 14 | -14
COc1ccc(Nc2nnc(-c3ccc(O)cc3)c3ccccc23)cc1C(N)=O | 57* | 0 | . | -2
Cc1nnc(NC(=O)c2ccc3ccccc3c2)s1 | 1 | -1 | -2 | 0
COc1ccc(OCC(=O)Nc2ccc(S(=O)(=O)Nc3cc(C)on3)cc2)cc1 | 4 | 1 | . | .
CC(C)C(=O)NC(c1cccs1)c1cc([N+](=O)[O-])c2cccnc2c1O (stereo not given) | 56* | 1 | -29 | 4
CC1CCN(S(=O)(=O)c2ccc(C(=O)Nc3sccc3C(N)=O)cc2)CC1 | -21 | 4 | 9 | 1
COc1ccc(C(=O)NCc2nnc(SCC(=O)c3ccccc3)o2)cc1 | -2 | -1 | 42 | 2
CC1(C)CC(=O)C2=C(C1)Nc1cc3c(cc1C2c1ccc2c(c1)OCO2)OCO3 (stereo not given) | -4 | 3 | -24 | 21
O=C(/C=C/c1ccccc1Cl)NCCc1ccc(F)cc1 | -1 | 4 | -19 | -12
CC(=O)c1ccc2c(c1)N(CCCN1CCC(CCO)CC1)c1ccccc1S2 | -8 | -2 | 96* | .
CCCCCn1c(N2CCCC2)nc2c1c(=O)n(C)c(=O)n2C | 4 | 0 | 98* | 2
O=C(O)c1ccc2c(c1)C(=O)N(Cc1ccc3c(c1)OCO3)C2=O | 7 | -2 | 87* | -4
CC(=O)NCCNC(=O)c1ccc(CSc2nc3ccccc3s2)cc1 | -13 | 0 | 99* | 6
O=C1NC(=O)/C(=C\c2ccc(O)cc2O)S1 | 19 | 0 | 99* | 38
CC1Cc2ccccc2N1C(=O)Cn1nc(C(=O)O)c2ccccc2c1=O (stereo not given) | 53* | 2 | -5 | 0
CCCC/C(=N\NC(=O)c1ccc(Br)o1)c1ccccc1 | 0 | -1 | 25 | -16
O=C(N1CCN=C1SCc1cccnc1)C12CC3CC(CC(C3)C1)C2 | -9 | 0 | 99* | 1
CCn1c(=O)c(C(=O)NNS(=O)(=O)c2ccc(Cl)cc2)c(O)c2ccccc21 | -6 | 1 | 34 | 4
Clc1cc(Cl)cc(Nc2ncnc(-n3cccc3)n2)c1 | 0 | 4 | -3 | 0
COCCn1c(SCC(=O)Nc2ccc(C(N)=O)cc2)nc2c([nH]c3ccccc32)c1=O | -1 | 0 | 99* | 14
CCOC(=O)c1cnc(Nc2nc3ccccc3o2)nc1C | -22 | 2 | -5 | -17
Cc1ccc2c(c1)C1C=CCC1C(C(=O)NCCCN1CCOCC1)N2 (stereo not given) | -1 | 0 | 1 | .
c1ccc(Nc2c3c(nc4ccccc24)CCC3)cc1 | -10 | 2 | . | 13
CCC(C)NC(=O)c1ccc(CSCc2ccccc2Cl)o1 (stereo not given) | -7 | 0 | 36 | 17
SMILES | H9c2 protect | NTR1 ag | ALR H2O2 inh | SUMO HTRF inh
COc1ccc([C@@H]2CC(=O)c3c(O)cc(O)cc3O2)cc1O | 12 | 6 | 3 | .
O=C(NCc1ccco1)c1cccn2c(=O)c3cc4ccccc4cc3nc12 | . | . | . | 78*
CCOC(=O)c1c(C)[nH]c(C(=O)OCC(=O)c2ccc3c(c2)NC(=O)CO3)c1C | 10 | 3 | . | .
Cc1[nH]c2ccccc2c1N=Nc1cccc(C(=O)O)c1 | 3 | 0 | 98* | 0
Fc1ccc(-c2csc(-c3ccncc3)n2)cc1 | -6 | 0 | 4 | 32
Cc1ccc(C(=O)CSc2nc(C)cc(=O)[nH]2)cc1 | -1 | -2 | 98* | -21
CN(C)c1ccc(/C=C2\CCCCC2=O)cc1 | -11 | 1 | 91* | -19
NC(=O)C1CCCCc2c1[nH]c1ccc(Cl)cc21 (stereo not given) | -7 | 6 | 98* | -15
COc1ccc(C)cc1NC(=O)c1cc2c(CO)cnc(C)c2oc1=N | 1 | 6 | 86* | 16
CC(=O)C1=C(O)C(=O)N(Cc2ccccc2)C1c1ccc(N(C)C)cc1 (stereo not given) | -1 | 0 | 96* | 8
